The record followed here is ChEMBL document CHEMBL3988442, “University of Dundee, Small-Polar-MMV Screening Library” (2021).

This experiment concerns Trypanosoma brucei. Nature of the experiment: Trypanosoma brucei 72 hour study. The class given is functional, organism-based. Also noted: scale not given: in the data most compounds retested in dose-response had high values.

The campaign covered roughly 66,000 compounds. About 960 (1.5%) showed an effect of 50% or more. The sample holds strong results, similar compounds and a random draw of the others, so the mix is not that of the screen.

`CC(=O)N1CCCC2(CCC(=O)N2Cc2cccnc2)C1.O=C(O)C(F)(F)F` (centres undefined): where the note is “30.3 µM, […]”, the “Percent Effect” value amounted to 1.324%. On to `COCCCN1Cc2cccc(NC(=O)c3cc(F)cc(F)c3)c2C1`, for which, under “30 µM, 30.03 µM”, the “Percent Effect” value is 34.67%. Still for that read-out and setting: under `COCCCN1Cc2cccc(NC(=O)c3cc(F)ccc3F)c2C1` stands 52.37%.

As for `COCCCN1Cc2cccc(NC(=O)c3ccccc3Cl)c2C1`, the “Percent Effect” value (30 µM, 30.03 µM) amounted to 7.9%. `CN1CCN(C2COC3(CCN(Cc4cccs4)CC3)C2)CC1.O=C(O)C(F)(F)F.O=C(O)C(F)(F)F` (centres undefined): under “30.3 µM, […]”, the “Percent Effect” value is -470.3%. For the compound `Cc1nc[nH]c1CN1C[C@@H]2CC[C@H](C1)N(C(=O)CCc1cccnc1)C2`, the “Percent Effect” value (30 µM, 30.03 µM) is -21.46%. The same measure, in the same setting: next, `Cc1nc(CN2CC3(CCN(c4cnccn4)C3)CC2=O)cs1.O=C(O)C(F)(F)F` (centres undefined): -45.32%; `CC(=O)Nc1nc(C(=O)N2CCCC(c3cc(C)[nH]n3)C2)cs1` (centres undefined): 16.48%. Turning to `Cc1[nH]/c(=N\C(=O)c2csc(NC3CC3)n2)sc1C`, under “30 µM, 30.03 µM”, the “Percent Effect” value was 66.57%. Still for that read-out and setting: next, `Cc1[nH]/c(=N\C(=O)c2csc(NC3CCCC3)n2)sc1C`: 95.68%; `Cc1cnc(NC(=O)c2csc(NC3CCCC3)n2)s1`: -9.891%. The same measure, in the same setting: under `CC(C)(C)[S+]([O-])CCNC(=O)c1csc(NC2CC2)n1` (centres undefined) stands -59.41%. For `CCN(CC)C(=O)CCCNC(=O)c1csc(NC2CC2)n1`, for the setting “30 µM, 30.03 µM”, the “Percent Effect” value is reported as -27.48%.

On to `O=C(O)C(F)(F)F.c1csc(CN2CCC3(CCOCC3COCC3CC3)CC2)n1` (centres undefined), for which, for the setting “30.3 µM, […]”, the “Percent Effect” value is reported as -46.34%. The same measure, in the same setting: under `C=C(C)CN1CCC(NC(=O)Nc2ccc(F)c(C(=O)NC)c2)CC1` stands -0.7134%. On the same count and under the same terms, under `CC[C@@H]1N(Cc2ccc(F)cc2)CCC[C@]12CCC(=O)N2C.O=C(O)C(F)(F)F` stands -14.8%. Still for that read-out and setting: next, `O=C(O)C(F)(F)F.O=C(c1ccco1)N1CCC2(CCCN(c3ncccn3)C2)C1` (centres undefined): -37.47%; `CC(=O)Nc1nc2c(s1)C1(CCCC1)Nc1ccccc1S2`: -6.174%. `CC(=O)Nc1nc2c(s1)C1(CCN(C)CC1)Nc1ccccc1S2`: the “Percent Effect” value (30.3 µM, […]) came to 83.23%. The same measure, in the same setting: next, `CC(=O)Nc1nc2c(s1)C(C)(C)Nc1ccccc1S2`: -17.63%. Consider `O=c1c(CN2CCOCC2)coc(O)c1CN1CCOCC1`, for which, where the note is “30 µM, 30.03 µM”, the “Percent Effect” value is -17.25%. Same read-out and setting: under `CN1CCN(c2ncc3c(=O)n(-c4cccc(F)c4)c(=O)[nH]c3n2)CC1` stands 11.72%; under `OC(CN1CCN(CC2CCCCC2)CC1)c1ccccc1` (centres undefined), -15.73%. Same read-out and setting: next, `NC(CC1CCCC1)c1ccc(Oc2ccccc2)cc1` (centres undefined): 101.8%; `Cl.NC(CC1CCCC1)c1ccccc1` (centres undefined): -30.59%. As for `COc1ccc(CN(Cc2cnc(N)nc2)CC2CCCO2)c(OC)c1.O=C(O)CC(O)(CC(=O)O)C(=O)O` (centres undefined), for the setting “30.3 µM, […]”, the “Percent Effect” value came to 5.653%. `Cc1cc(NC2CCc3nc(C)nn3C2)n2ncnc2n1` (centres undefined): the “Percent Effect” value (30 µM, 30.03 µM) is -21.45%. Take `Cc1nc2n(n1)CC(Nc1cc(C(F)(F)F)nc3ncnn13)CC2` (centres undefined): the “Percent Effect” value (30 µM, 30.03 µM) worked out at 53.11%. As for `CCCc1cc(NC2CCc3ncnn3C2)n2ncnc2n1` (centres undefined), under “30 µM, 30.03 µM”, the “Percent Effect” value is 104.4%. Still for that read-out and setting: next, `CCCc1cc(NC2CCc3nc(C)nn3C2)n2ncnc2n1` (centres undefined): -21.48%; `CCc1nc2n(n1)CC(Nc1cc(C)nc3ncnn13)CC2` (centres undefined): -89.04%; `CCCc1cc(NC2CCc3nc(CC)nn3C2)n2ncnc2n1` (centres undefined): -33.56%.

For the compound `O=C(NC1CC1)[C@H]1C[C@H]2OCC[C@H]2N(Cc2ccc3ccccc3n2)C1.O=C(O)C(F)(F)F.O=C(O)C(F)(F)F`, the “Percent Effect” value (30.3 µM, […]) is -259.7%. Turning to `COC(=O)CCN(C)Cc1cc(Br)cs1`, the “Percent Effect” value (30 µM, 30.03 µM) is reported as -12.73%. Turning to `CCOCCC(=O)N1CCc2cccc(S(=O)(=O)N3CCOCC3)c2C1`, the “Percent Effect” value (30 µM, 30.03 µM) is reported as -15.51%. On the same count and under the same terms, under `CS(=O)(=O)c1ccccc1NCc1ccc(Cn2ccnc2)cc1` stands -15.33%. The same measure, in the same setting: next, `CN(Cc1ccccn1)C1CC2(CCN(Cc3cccnc3)CC2)C1.O=C(O)C(F)(F)F.O=C(O)C(F)(F)F.O=C(O)C(F)(F)F`: -16.66%. With `CCNCc1ccc(OCc2ccc3c(c2)OCCO3)cc1.Cl`, for the setting “30 µM, 30.03 µM”, the “Percent Effect” value is given as -18.34%.

With `CCCNCc1ccc(OCc2ccc3c(c2)OCCO3)cc1.Cl`, the “Percent Effect” value (30 µM, 30.03 µM) stood at 56.18%. The same measure, in the same setting: under `CNCc1ccc(OCc2ccc3c(c2)OCCO3)cc1.Cl` stands -35.77%. For the compound `Cc1c(C(=O)N2CCCC(n3cccn3)C2)nnn1-c1ccccc1` (centres undefined), the “Percent Effect” value runs as follows: (10 µM) -41.06%; (30.3 µM, […]) -3.586%. As to `CNC(=O)CN1CCCC12CCN(Cc1c[nH]cn1)CC2.O=C(O)C(F)(F)F.O=C(O)C(F)(F)F`, the “Percent Effect” value (30 µM, 30.03 µM) was -41.63%. With `Cc1ccc(-c2ccc(CC3NCCN(C)C3=O)cc2)cc1.Cl` (centres undefined), the “Percent Effect” value (30.3 µM, […]) is listed as -13.76%.
